Source: PubChem BioAssay
KCNQ2 inh = KCNQ2 (rat) channel inhibition. O88943. CHO-K1 KCNQ2, FluxOR thallium flux, 20 min; stronger effect = lower value. B-score at 10 µM. actives 1.1% (n = 310,000);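 active means fluorescence ratio B-score at most minus 3 library SDs, with starting brightness B-score within 2 library SDs, cut at about -5.5 in these data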
Target sequence (O88943 whole entry, looked up): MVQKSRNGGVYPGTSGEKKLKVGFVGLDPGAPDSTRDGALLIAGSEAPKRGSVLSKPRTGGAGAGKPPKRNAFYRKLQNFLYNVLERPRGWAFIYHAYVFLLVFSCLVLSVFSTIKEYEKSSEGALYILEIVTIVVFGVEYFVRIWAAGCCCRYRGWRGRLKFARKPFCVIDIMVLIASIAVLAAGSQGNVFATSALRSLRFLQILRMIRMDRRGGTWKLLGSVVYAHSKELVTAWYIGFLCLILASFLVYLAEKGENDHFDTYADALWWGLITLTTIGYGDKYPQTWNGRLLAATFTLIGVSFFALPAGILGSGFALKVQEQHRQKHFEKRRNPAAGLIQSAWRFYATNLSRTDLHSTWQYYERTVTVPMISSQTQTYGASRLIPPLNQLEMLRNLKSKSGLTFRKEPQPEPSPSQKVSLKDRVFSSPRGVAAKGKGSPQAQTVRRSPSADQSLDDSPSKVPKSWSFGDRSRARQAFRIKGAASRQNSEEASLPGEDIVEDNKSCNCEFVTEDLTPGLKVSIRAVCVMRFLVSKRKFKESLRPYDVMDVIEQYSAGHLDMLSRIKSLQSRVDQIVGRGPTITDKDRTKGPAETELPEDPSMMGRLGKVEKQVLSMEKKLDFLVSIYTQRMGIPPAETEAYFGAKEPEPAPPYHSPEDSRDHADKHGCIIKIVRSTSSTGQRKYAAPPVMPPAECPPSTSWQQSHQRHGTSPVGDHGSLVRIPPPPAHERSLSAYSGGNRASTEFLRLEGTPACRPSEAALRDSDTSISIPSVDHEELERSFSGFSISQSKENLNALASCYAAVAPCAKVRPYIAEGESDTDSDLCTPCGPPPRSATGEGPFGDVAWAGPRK
KCNQ2 enhance = KCNQ2 (rat) channel potentiation | CHO-K1 KCNQ2, FluxOR thallium flux fluorescence; stronger effect = higher value | B-score at 10 µM | actives 0.54% (n = 310,000);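 active means fluorescence ratio B-score at least 3 SD of library B-scores, with initial fluorescence B-score within 3 of them, cut at about 5.3 in these data; same plate scores as AID 2156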;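 further: B-score of peak minus minimum over baseline fluorescence ratio after K+ and Tl+ stimulus; positive B-score means potentiation of KCNQ2 with more thallium influx and brighter signal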
A number is an active result; - = inactive; . = not tested or not shown; ! = a repeat was not active. Sampled rows, rich in hits. Any-hit rate of the full collection: about 1.6%.

SMILES	KCNQ2 inh	KCNQ2 enhance
CCOC(=O)C1CCN(Cc2cc(=O)oc3c(C)c(C)ccc23)CC1	-	.
O=C(COC(=O)c1cccc(Br)c1)NCCNC(=O)COC(=O)c1cccc(Br)c1	-	.
COC(=O)C1=CN(CCOC23CC4CC(CC(C4)C2)C3)C=C(C(=O)OC)C1c1ccsc1	-7.4	-
CCO[C@@H]1OC(C(=O)NCc2nc3ccccc3[nH]2)=C[C@H](c2coc3ccccc3c2=O)[C@H]1CCCO	-	-
Cc1ccc(NC(=O)CC2C(=O)N(Cc3ccccc3)C(=S)N2NC(=O)c2ccccc2)c(C)c1 (stereo not given)	-	.
Nc1nccnc1C(=O)OCC(=O)NCCc1ccc(S(N)(=O)=O)cc1	-	.
COc1ccc(CNC(=O)COC(=O)c2ccc(OCc3c(C)noc3C)cc2)cc1OC	-	-
Oc1c(Cl)cc(Cl)cc1CNc1nc2ccccc2[nH]1	-6.2	-
Cc1ccc(NC(=O)c2cccc(C(=O)Nc3ccc(C)c(C)c3)n2)cc1C	-6.4	-
COc1ccc(NC(=O)Nc2c(C)n(C)n(-c3ccccc3)c2=O)c(OC)c1	-	.
Cc1ccccc1CSCc1nc(N)nc(Nc2ccccc2C)n1	-	-
Cc1c(O)cccc1C(=O)N[C@@H](CSc1ccccc1)[C@H](O)CN1C[C@H]2CCCC[C@H]2C[C@H]1C(=O)NC(C)(C)C	-5.73!	-
CCc1ccccc1Nc1nc(N)nc(COC(=O)c2cccn2C)n1	-	-
O=C(NC(=S)Nc1cccnc1)c1cc2ccccc2o1	-	8.1
Cc1onc(-c2ccc3c(c2)OCO3)c1-c1ccc2[nH]ccc2c1	-7.9	-
O=S(=O)(Nc1c(S(=O)(=O)c2ccccc2)c2nc3ccccc3nc2n1C1CCCCC1)c1ccccc1	-6.15	-
Nc1nonc1-n1nnc(C(=O)N/N=C/c2ccc(OCc3ccccc3)cc2)c1CNc1ccccc1	-	.
O=C(CN(Cc1ccco1)C(=O)c1ccc(Cl)cc1)Nc1c(Cl)cc(Cl)cc1Cl	-	.
C=CCN1C(=O)C(Cc2ccc(OCC)cc2)S/C1=N\N=C\c1cccs1 (stereo not given)	-5.6	-
CCC/C=C(\CCC)C(NC(=O)c1ccc(C(F)(F)F)cc1)c1ccccc1 (stereo not given)	-6.6	-
CC[C@H](NC(=O)c1c(C)c(-c2ccccc2)nc2ccccc12)c1ccccc1	-10.6	-
COc1ccc(Cc2nnc(Cl)c3ccccc23)cc1OC	-	-
CC(Oc1ccccc1C(N)=O)C(=O)Nc1ccc(S(=O)(=O)N2CCCC2)cc1 (stereo not given)	-	.
O=C(Nc1ccc(C(=O)N2CCOCC2)cc1)Nc1cccc2ccccc12	-	-
COCCn1c(SCc2cccc([N+](=O)[O-])c2)nc2ccccc2c1=O	-	.
SMILES	KCNQ2 inh	KCNQ2 enhance
CCCN(CCC)S(=O)(=O)c1ccc(C)cc1	-	.
CC(C)c1nnc(NC(=O)CCC(=O)NC2CCCc3ccccc32)s1 (stereo not given)	-	.
CC(=O)N(Cc1ccc(Br)cc1)c1cccc(C)c1C	-6.49	-
O=C(COC(=O)c1ccc(Sc2ccccc2)c([N+](=O)[O-])c1)NC1CCCc2ccccc21 (stereo not given)	-6.9	-
COc1ccc(-c2nc(C(=O)NCC3CCCO3)cc3c2[nH]c2ccccc23)cc1 (stereo not given)	-	.
C/C(=N\NC(=O)CSc1ncccn1)c1ccc2c(c1)OCCO2	-	-
CCOc1cc(N2CCOCC2)c(OCC)cc1NC(=O)CN1CCC(Cc2ccccc2)CC1	-	6.1
C/C(=N\Nc1nc2ccccc2[nH]1)c1ccc(C)o1	-	-
CCN1CCSc2ccc(C(=O)NCc3cc(Br)ccc3OC)cc21	-	.
N#Cc1ccc(NC(=O)N2CCC(c3nc4c(nnn4Cc4cccc(Cl)c4)c(=O)[nH]3)CC2)cc1	-7.5	-
COc1ccc(-c2cc(C(=O)Nc3cc(C)on3)c3ccccc3n2)c(OC)c1	-	.
CC1=C(C)C(=O)C(CCCCC#CCCCC#CCO)=C(C)C1=O	-6.8	-
Clc1cccc(-c2nnc(SC/C=C/c3ccccc3)n2Cc2ccco2)c1	-8.28	-
CCN(CC)Cc1ccccc1Sc1ccccc1	-	-
Nc1nc(SCC(=O)Nc2ccc(Oc3ccccc3)cc2)n[nH]1	-	-
CC(C)OCCCn1c(=O)c2ccccc2n2c(CCC(=O)O)nnc12	-	-
COc1ccc(N(S(=O)(=O)c2ccccc2)S(=O)(=O)c2ccccc2)c(N)c1	-	.
CCN(CCO)c1ccc(NC(=S)Nc2cccc(S(=O)(=O)N(C)C)c2)cc1	-6.7	-
COc1cccc(C2C=C(c3ccc(Br)s3)Nc3ncnn32)c1OC (stereo not given)	-6.6	-
CN(CC(=O)Nc1ccccc1-c1ccccc1)Cc1ccccc1Cl	-6.3	-
Oc1ccc(Nc2nc(-c3ccc4ccccc4c3)cs2)cc1	-	.
NNC(=O)c1sc2cc(C(F)(F)F)cnc2c1-c1ccccn1	-	.
CCOC(=O)c1[nH]ncc1CN1CCCC(C(=O)c2ccc(C(C)(C)C)cc2)C1 (stereo not given)	-	.
COc1ccc(-c2nnc(NC(=O)C3=COCCO3)o2)cc1	-	.
Cc1ccc(C(=O)N[C@@H](C)CN2C3=NC[C@H](C(C)C)N3C[C@H]2Cc2ccc(O)cc2)cc1Br	-	.
SMILES	KCNQ2 inh	KCNQ2 enhance
Nc1ccccc1SSc1ccccc1N	-	.
O=C(CSCc1ccc(Br)cc1)NCCc1ccccc1	-5.5	-
CCOc1ccc(CNC(=O)c2ccc3c(c2)N(CC)CCS3)cc1	-	.
CC(C)N(C(=O)CSc1nnc(-c2ccc3c(c2)OCO3)n1C)C(C)C	-	-
COc1ccc(CN(C)C(=O)c2cc(-c3ccccc3)nc3ccc(C)cc23)c(OC)c1OC	-5.7	-
CCC1c2ccc(C)n2CCN1C(=O)Nc1ccccc1C(=O)OC (stereo not given)	-	.
O=C(Nc1cccnc1Oc1ccc(Cl)cc1)c1cccc2ccccc12	-5.99	-
O=C(NCCc1ccccc1)[C@@H]1CC=C[C@@H]2CCN(C3CCCCC3)C(=O)[C@@H]21	-	.
COC(=O)c1cn(C(=O)c2ccc(F)cc2)c2ccccc12	-	.
Cc1cccc(N2CCN(C(=O)C(Cc3ccccc3)NC(N)=O)CC2)c1C (stereo not given)	-	-
CCOc1ccc(C(=O)n2cc(C(=O)OC)c3ccccc32)cc1	-	-
CC(C)/C=C/C(=O)N1CCCC(N2CCN(c3ccccc3F)CC2)C1 (stereo not given)	-	.
Cc1oc2cc3oc(=O)c(CCC(=O)N(C)CC(=O)O)c(C)c3cc2c1C	-	-
CCOc1ccc(OCC(O)CNC2CCN(Cc3ccccc3)CC2)cc1 (stereo not given)	-	-
Cc1ccnc(OC(C(=O)O)C(OCc2ccccc2)(c2ccccc2)c2ccc(C(F)(F)F)cc2)n1 (stereo not given)	-6.1	-
COc1ccc(NC(=O)CNC(=O)C23CC4CC(CC(C4)C2)C3)c(OC)c1	-	.
CC(C)(c1ccccc1)c1ccc(OCC(O)CNC2CCN(Cc3ccccc3)CC2)cc1 (stereo not given)	-8.3	-
Cc1ccccc1OC(=O)n1c(=S)oc2cc(Cl)ccc21	-	6.9
Cc1cc(C)cc(NC(=O)[C@@H](NC(=O)c2ccco2)C(C)C)c1	-	-
COC(CNC(=O)CCc1c(C)nc2c(c(C)nn2-c2ccc(C)cc2)c1C)OC	-	-
CC(C)C(NC(=O)c1ccc(Cl)cc1)C(=O)NCC1CCCO1 (stereo not given)	-	-
Cn1nc(C(C)(C)C)c([N+](=O)[O-])c1C(=O)NC1CCCCC1	-	.
CCCOc1ccc(-c2nc(N3CCN(C)CC3)c3ccccc3n2)cc1	-6.7	-
